Results from PubChem BioAssay (NCATS).
*1 amine or outer side, *2 acyl side, *3 side chain or, on linkers, in order; H or OH if unused. Where a SMILES comes first, the peptide text is derived from it. Bridges are numbered along the chain shown (N, C = ends). Roman numbers before positions name the chains, in order. [ ]: non-standard residue; d: D form. ξ: configuration not given here. Actinocin(9to1) = Cc1c2oc3c(C)ccc(C(=O)[*:1])c3nc-2c(C(=O)[*:2])c(N)c1=O; ξNMeV = CNC(C(=O)O)C(C)C; ξV = CC(C)C(N)C(=O)O; Sar = CNCC(=O)O

Test: qHTS profiling for inhibitors of Plasmodium falciparum (HB3) proliferation (AID 743324);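 also: 100% = DMSO vehicle wells and 0% = artemisinin-treated control wells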
Conditions: Plasmodium falciparum HB3 blood-stage proliferation; at 28.7 µM (top of the series) unless noted
Summary of the method: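 SYBR Green fluorescence (485 ex/535 em) of lysed cultures, incubated overnight at room temperature in the dark, quantifies parasite DNA. Infected erythrocytes at 0.3% parasitemia and 2.5% hematocrit were exposed 72 h; values normalized to DMSO and 0.29 uM artemisinin controls.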
With `NC(=O)Nc1cc(-c2ccc(CN3CCOCC3)c(F)c2)sc1C(=O)N[C@H]1CCCNC1` the remaining proliferation (% of control), lower = more inhibition was 2.42%. Molecule `CC[C@@H](C(=O)O)C1CC[C@H](C)C([C@@H](C)[C@H](O)[C@H](C)C(=O)[C@H](CC)C2O[C@]3(C=C[C@@H](O)[C@]4(CC[C@@](C)(C5CC[C@](O)(CC)[C@H](C)O5)O4)O3)[C@H](C)C[C@@H]2C)O1` (stereo partly drawn) has a remaining proliferation (% of control), lower = more inhibition of -1.24%. `CCC1(Cc2ccc(N)cc2)CCC(=O)NC1=O` (stereo not drawn) gave a remaining proliferation (% of control), lower = more inhibition of 89.8% [at 57.5 µM]. For `CC(NC(=O)Cc1cc(F)cc(F)c1)C(=O)NC(C(=O)OC(C)(C)C)c1ccccc1` (stereo not drawn), the remaining proliferation (% of control), lower = more inhibition was 104%. Work on `Cc1c2oc3c(C)ccc(C(=O)N[C@@H]4C(=O)NC(C(C)C)C(=O)N5CCC[C@H]5C(=O)N(C)CC(=O)N(C)C(C(C)C)C(=O)O[C@@H]4C)c3nc-2c(C(=O)N[C@@H]2C(=O)NC(C(C)C)C(=O)N3CCC[C@H]3C(=O)N(C)CC(=O)N(C)C(C(C)C)C(=O)O[C@@H]2C)c(N)c1=O` (stereo partly drawn) (I: T[ξV]P[Sar][ξNMeV] / II: T[ξV]P[Sar][ξNMeV]; ester I:1-I:C, II:1-II:C; linker I:N-II:N via Actinocin(9to1)) yielded a remaining proliferation (% of control), lower = more inhibition of -2.59%. In the case of `CCC1(O)CC2CN(CCc3c([nH]c4ccccc34)[C@@](C(=O)OC)(c3cc4c(cc3OC)N(C=O)[C@H]3[C@](O)(C(=O)OC)[C@H](OC(C)=O)[C@]5(CC)C=CCN6CC[C@]43[C@@H]65)C2)C1` (stereo partly drawn), the remaining proliferation (% of control), lower = more inhibition is reported as 8.78%. In the case of `O=c1cc(C2=CC=CC3Sc4ccccc4SC23)oc(N2CCOCC2)c1` (stereo not drawn), the remaining proliferation (% of control), lower = more inhibition is reported as 76.5%. In the case of `Cc1nnc(C(C)C)n1C1CC2CCC(C1)N2CC[C@H](NC(=O)C1CCC(F)(F)CC1)c1ccccc1` (stereo partly drawn), the remaining proliferation (% of control), lower = more inhibition is reported as 96.7%. In the case of `CNC1CCN(C(Cc2cccc(-c3ccncc3)c2)C(=O)c2sc3c(F)ccc(F)c3c2Cl)CC1` (stereo not drawn), the remaining proliferation (% of control), lower = more inhibition is reported as -0.323%. Molecule `CN(NC(=O)CC(=O)NN(C)C(=S)c1ccccc1)C(=S)c1ccccc1` has a remaining proliferation (% of control), lower = more inhibition of 5.46%. Molecule `O=C(O)CC/C=C\CC[C@H]1[C@@H](N2CCCCC2)[C@@H](O)C[C@@H]1OCc1ccc(-c2ccccc2)cc1` has a remaining proliferation (% of control), lower = more inhibition of 76.1%. Work on `CCCCCCCCCCCCCCCCCCOP(=O)([O-])OC1CC[N+](C)(C)CC1` yielded a remaining proliferation (% of control), lower = more inhibition of 112% [at 18.4 µM]. `COC(=O)C1=C(C)NC(C)=C(C(=O)OCCCN2CCC(c3ccccc3)(c3ccccc3)CC2)[C@H]1c1cccc([N+](=O)[O-])c1` gave a remaining proliferation (% of control), lower = more inhibition of -0.517%.
